Our source for the activity change vs negative control values is PubChem BioAssay AID1946 (Johns Hopkins Ion Channel Center, 2009).

The structures appear in SMILES notation. About 180 (7.5%) of roughly 2,400 compounds were called active. This excerpt belongs to a sample that is enriched for actives. A number with no mark means an inactive call.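 How the source made its calls: active means readout below zero, meaning a drop past 3 SD under the dofetilide-free negative control mean; inactive means the rest.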

The target in the experiment is Potassium voltage-gated channel subfamily KQT member 2 (Rattus norvegicus) (UniProt O88943). The experiment in a line: rat KCNQ2 channel inhibition by compounds alone, confirmation, counter-screen for hERG block protector project, cell-based, CHO, FluxOR thallium flux (AID 1946). The conditions noted are these: CHO-KCNQ2 cells, FluxOR thallium flux fluorescence, at 10 µM, active compounds read low. For orientation: The purpose of a counterscreen is to sort out artefacts and off-target activity.
Potassium voltage-gated channel subfamily KQT member 2 (Rattus norvegicus), sequence (O88943 whole entry, looked up): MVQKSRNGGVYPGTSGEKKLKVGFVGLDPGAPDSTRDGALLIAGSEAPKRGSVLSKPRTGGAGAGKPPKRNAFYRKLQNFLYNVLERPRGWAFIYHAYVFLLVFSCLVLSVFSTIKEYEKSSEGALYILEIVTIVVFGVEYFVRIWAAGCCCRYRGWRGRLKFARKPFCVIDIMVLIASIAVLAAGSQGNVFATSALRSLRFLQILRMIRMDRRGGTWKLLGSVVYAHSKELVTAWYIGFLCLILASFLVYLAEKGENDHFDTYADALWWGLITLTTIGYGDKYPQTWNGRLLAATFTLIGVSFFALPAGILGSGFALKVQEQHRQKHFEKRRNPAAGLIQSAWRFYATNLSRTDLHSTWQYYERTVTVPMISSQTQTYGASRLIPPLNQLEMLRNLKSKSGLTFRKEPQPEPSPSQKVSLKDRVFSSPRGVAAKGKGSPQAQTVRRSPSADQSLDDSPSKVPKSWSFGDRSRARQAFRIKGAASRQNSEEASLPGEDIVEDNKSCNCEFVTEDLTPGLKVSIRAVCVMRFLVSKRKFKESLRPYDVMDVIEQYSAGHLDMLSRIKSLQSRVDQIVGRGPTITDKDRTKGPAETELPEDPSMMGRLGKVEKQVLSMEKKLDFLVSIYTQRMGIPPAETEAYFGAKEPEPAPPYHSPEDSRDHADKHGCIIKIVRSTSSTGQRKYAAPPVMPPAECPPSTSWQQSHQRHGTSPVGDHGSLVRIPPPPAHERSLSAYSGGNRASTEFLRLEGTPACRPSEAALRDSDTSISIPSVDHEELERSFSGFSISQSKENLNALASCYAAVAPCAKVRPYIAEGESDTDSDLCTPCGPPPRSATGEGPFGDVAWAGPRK
Turning to `O=C(O)CCC(=O)NCCC1=c2ccccc2=N/C1=C\c1c(O)n(Cc2ccc(F)cc2)c(=S)[nH]c1=O`, the activity change vs negative control is -3.3% (active).

For `COc1ccccc1N1CCN(Cc2ccc(F)cc2)CC1`, the activity change vs negative control was 8.2%.

As to `Cc1ccccc1N1C(=O)/C(=C/c2ccco2)C(=O)NC1=S`, the activity change vs negative control is 15%.

Regarding `O=C1CC(=O)N(c2cccc(C(F)(F)F)c2)C(=O)N1`, the activity change vs negative control is 10.7% [zero marks the 3-SD hit cutoff].

As to `O=c1[nH]c(=S)[nH]c(O)c1N=Nc1ccc(S(=O)(=O)N2CCc3ccccc32)cc1`, the activity change vs negative control was 7.8%.

Take `CN1C(=O)/C(=C\c2ccc(Br)s2)C(=O)NC1=S`: the activity change vs negative control was 6.5%.

On to `COc1ccc2c3c1OC1C(O)C=CC4C(C2)[N+](C)(C)CCC341` (stereo not given), for which the activity change vs negative control was 11.5%.

For `O=C(Cn1ncc2c3ccccc3n(Cc3ccccc3F)c2c1=O)N1CCC2(CC1)OCCO2`, the activity change vs negative control was 64.8%.

With `O=c1c2cc(Br)ccc2[nH]c(=S)n1-c1ccccc1`, the activity change vs negative control is 9.1% [zero marks the 3-SD hit cutoff].

On to `CCOC(=O)Cn1cc([N+](=O)[O-])nc1[N+](=O)[O-]`, for which the activity change vs negative control is 14.6% [zero marks the 3-SD hit cutoff].

For the molecule `COc1ccc2c(c1)/C(=C/c1cnc[nH]1)C(=O)N2`, the activity change vs negative control was 28% [zero marks the 3-SD hit cutoff].

Take `C=CCn1c(O)c(/C=C2/C=c3ccccc3=N2)c(=O)[nH]c1=S`: the activity change vs negative control is 3.2%.

Regarding `CCOC(=O)c1c(NS(=O)(=O)c2ccccc2)n(CCCOC)c2nc3ccccc3nc12`, the activity change vs negative control is 1.7% [zero marks the 3-SD hit cutoff].

Turning to `O=C(O)c1c[nH]c2ccc(S(=O)(=O)N(CCCl)CCCl)cc12`, the activity change vs negative control was 14% [zero marks the 3-SD hit cutoff].

On to `C1CCC2S[C@H]3CCCCC3NC2C1` (stereo not given in full), for which the activity change vs negative control was 6.1% [zero marks the 3-SD hit cutoff].

As to `Oc1cccc2cccnc12`, the activity change vs negative control was 24.3% [zero marks the 3-SD hit cutoff].

With `CCCCn1c(O)c(C(CC)=Nc2ccc(OCC)cc2)c(=O)[nH]c1=O`, the activity change vs negative control was 3.2%.

As for `O=c1[nH]c(=S)[nH]c(O)c1/C=C1/C=c2ccccc2=N1`, the activity change vs negative control is -4.3% (active).

For the molecule `Cc1ccc(S(=O)(=O)NC(Cc2cnc[nH]2)C(=O)O)cc1` (stereo not given), the activity change vs negative control is 7.9% [zero marks the 3-SD hit cutoff].

In the case of `CN1C(=O)/C(=C/c2ccc(Cl)s2)C(=O)NC1=S`, the activity change vs negative control was 9.5%.

For `CCCc1[nH]nc2c1C1(C(=O)N(Cc3ccccc3)c3ccccc31)C(C(=O)OC)=C(N)O2` (stereo not given), the activity change vs negative control is 3.3% [zero marks the 3-SD hit cutoff].

As for `NCCc1ccc(S(N)(=O)=O)cc1`, the activity change vs negative control is -1.5% [zero marks the 3-SD hit cutoff] (active).

`Cc1ccc(-n2c(O)c(/C=N/Nc3ccccc3)c(=O)[nH]c2=O)cc1C`: the activity change vs negative control was 18.8%.

For the molecule `O=C1NC(=O)N(c2ccccc2)C(=O)/C1=C/c1ccc(Sc2ccccc2)o1`, the activity change vs negative control is -2.5% (active).

`Cc1nc2ccccc2c(=O)n1-c1cc([N+](=O)[O-])cc([N+](=O)[O-])c1`: the activity change vs negative control was -5.3% (active).

For `N#CC1=C(N)Oc2c(c(=O)oc3ccccc23)C1c1cccnc1` (stereo not given), the activity change vs negative control is 7.9% [zero marks the 3-SD hit cutoff].

With `O=C1NC(=O)C(=Cc2ccc(-c3ccc(Cl)cc3)o2)C(=O)N1`, the activity change vs negative control was 11%.

On to `CC(=NCc1ccco1)c1c(O)n(-c2ccc(C)cc2)c(=O)[nH]c1=O`, for which the activity change vs negative control was 18.6%.

In the case of `O=c1[nH]c(O)c(/C=C2/C=CC(c3cc(Cl)ccc3Cl)=N2)c(=O)[nH]1`, the activity change vs negative control was -2.7% (active).

For `O=C1NC(=S)N(c2ccc(F)cc2)C(=O)/C1=C/c1ccco1`, the activity change vs negative control is 22.1%.
